The source of these data is PubChem BioAssay AID489036 (National Center for Advancing Translational Sciences (NCATS), 2010).

Several values for one entry are separate records, joined by “and”; a condition that tells them apart may be missing. Equal entries are not always repeated. Results filed as inconclusive are left out. Activity calls are given as the source filed them. The call rests on the fitted dose curve; in most records, active means well fitted inhibition curve with a large enough effect; inconclusive means small, poorly fitted or top-dose-only effect, or effect the other way; inactive means flat fitted curve, though single readings scatter.

A short description of this assay: VP16 selectivity assay for inhibitors of ROR gamma transcriptional activity. The conditions noted are these: Drosophila Schneider Gal4-VP16 UAS-luciferase reporter, 20 h; series mostly up to 92.2 µM; activity change, negative = inhibition: at the top concentration. An excerpt:
NIH Molecular Libraries Probe Production Network [MLPCN] NIH Chemical Genomics Center [NCGC] MLPCN Grant: R03 DA026211-01 Assay Provider: Dan Littman, New York University Assay Overview: The retinoic acid-related orphan receptor (ROR) gamma is a transcription factor that has a central role in the differentiation of Th17 cells, a subset of T helper cells that secrete the inflammatory cytokines IL-17, IL-17F, and IL-22. Th17 cells have been implicated in graft versus host disease, autoimmune disease and asthma. ROR gamma is induced in naive T helper cells in the presence of TGF-beta combined with IL-6, IL-21, or IL-23, and thereafter directs the expression of the Th17 lineage cytokines. To identify nonspecific inhibitors, a Drosophila Schneider cell line was stably transfected with two vectors: a gene expressing a fusion of the Gal4 DNA binding domain and VP16 transactivation domain under the control of the metallothionine promoter and a Photinus luciferase reporter regulated by the Gal4 binding site enhancer, UAS. […] Small molecule inhibitors that inhibit components common to the RORgt and VP16 assays, such as the Gal4 DNA binding domain or the UAS luciferase reporter, will be active in both assays and thus scored as nonspecific.
Assay Protocol Summary: For screening, 600 cells in 4 uL/well were dispensed into white solid 1536-well plates (Grenier) using a solenoid-based dispenser. Following transfer of 23 nL compound or DMSO vehicle by a pin tool, the plates were incubated 1 hr at ambient temperature, and 1 uL/well copper sulfate (700 uM final concentration) was added. The plates were centrifuged 15 s at 1000 RPM and incubated 20 hr at ambient temperature. After addition of 1.5 uL Photinus luciferase detection reagent, the plates were incubated 10 min at ambient temperature and then read by an ViewLux (Perkin Elmer) to detect luminescence.
As for `CCNC(=O)CCc1nc(-c2ccc(C(C)(C)C)cc2)no1`, the Potency was 5.75 µM (active).
As to `COc1cc(O)c(C(CC(=O)N2CCCC(c3ccccc3)C2)c2ccc3c(c2)OCO3)c(OC)c1` (stereo not given), the “activity change, negative = inhibition” value was -14.8% (inactive).
Consider `CC(C)(C)c1ccc([S+](=O)([O-])Nc2ccccc2C(O)(C(F)(F)F)C(F)(F)F)cc1`, for which the Potency is 11.5 µM (active).
Consider `COc1cc(O)c(C(CC(=O)N2CCCCC2)c2ccc(C)cc2)c(OC)c1` (stereo not given), for which the “activity change, negative = inhibition” value is -1.68% (inactive).
On the same count and under the same terms, to `COc1cc(O)c(C(CC(=O)N2CCCC(C(=O)c3ccccc3)C2)c2ccc3c(c2)OCO3)c(OC)c1` (stereo not given) belongs 4.06% (inactive); to `COc1cc(O)c(C(CC(=O)N2CCOCC2)c2ccc3c(c2)OCO3)c(OC)c1` (stereo not given), 21.6% (inactive).
As to `C=C1Nc2c(-c3ccc(F)cc3)cnn2C(N)=C1c1ccccc1`, the Potency was 0.288 µM (active).
Consider `COc1cc(OC)c(C(CC(=O)N2CCCC(C)C2)c2ccc3c(c2)OCO3)c(OCc2ccccc2)c1` (stereo not given), for which the Potency is 12.9 µM (active).
Regarding `COc1cc(O)c(C(CC(=O)N2CCCCC2)c2ccc3c(c2)OCO3)c(OC)c1` (stereo not given), the “activity change, negative = inhibition” value is 21.3% (inactive).
In the case of `COc1cc(O)c(C(CC(=O)N2CCCC(C)C2)c2ccc(C)cc2)c(OC)c1` (stereo not given), the Potency is 45.7 µM (active).
As for `COc1ccc(C(CC(=O)N2CCCC(C)C2)c2c(O)cc(OC)cc2OC)c(OC)c1` (stereo not given), the “activity change, negative = inhibition” value is 3.14% (inactive).
Same read-out and setting: to `COc1cc(O)c(C(CC(=O)N2CCCC(c3nc4ccccc4o3)C2)c2ccc3c(c2)OCO3)c(OC)c1` (stereo not given) belongs -23% (inactive); to `COc1cc(O)c(C(CC(=O)N2CCCC(C)C2)c2ccc(-c3ccccc3)cc2)c(OC)c1` (stereo not given), -13.7% (inactive).
On to `Cc1nn(-c2cc(C)c3ccccc3n2)c2c1C1C(C2)C1(C)C` (stereo not given), for which the Potency was 22.9 µM (active).
For `COc1cc(O)c(C(CC(=O)N2CCCC(C)C2)c2ccccc2)c(OC)c1` (stereo not given), the “activity change, negative = inhibition” value is 1.81% (inactive).
In the case of `COc1cc(OC)c(C(c2ccccc2)C(C)(C)C(=O)N2CC(C)CC(C)C2)c(OC)c1` (stereo not given), the Potency is 18.2 µM (active).
Take `COc1ccc2nc(NNC(=O)COc3ccccc3)sc2c1`: the Potency was 6.45 µM (active).
As to `CC(C)(C)c1ccc(S(=O)(=O)Nc2ccc(C(O)(C(F)(F)F)C(F)(F)F)cc2)cc1`, the Potency was 18.2 µM (active).
The same measure, in the same setting: to `COc1cc(O)c(C(CC(=O)N2CCC[C@@H](C)C2)c2ccc3c(c2)OCO3)c(OC)c1` (stereo not given in full) belongs “inactive”; to `c1ccc(Cn2c(-c3ccccc3)c[n+]3c2SCCC3)cc1`, 45.7 µM (active); to `COCOc1cc(OC)cc(OC)c1C(CC(=O)N1CC(C)CC(C)C1)c1ccc2c(c1)OCO2` (stereo not given), 45.7 µM (active).
On the same count and under the same terms, to `O=C(NC(=S)Nc1nc(-c2ccccc2)cs1)c1cccnc1` belongs 25.7 µM (active); to `O=S(=O)(c1ccc(NC(=S)N/N=C/c2ccc(Oc3ccccc3)cc2)cc1)N1CCOCC1`, 2.04 µM (active).
With `COc1cc(O)c(C(CC(=O)N2CC(C)NC(C)C2)c2ccc3c(c2)OCO3)c(OC)c1` (stereo not given), the “activity change, negative = inhibition” value was 1.93% (inactive).
On the same count and under the same terms, to `COc1cc(O)c(CCC(=O)N2CCCC(C)C2)c(OC)c1` (stereo not given) belongs 7.03% (inactive).
`COc1ccccc1C(CC(=O)N1C[C@H](C)C[C@H](C)C1)c1ccccc1` (stereo not given in full): the Potency is 32.3 µM (active).
On to `COc1cc(O)c(C(CC(=O)N2CCC(Cc3ccccc3)CC2)c2ccc(OC)c(OC)c2)c(OC)c1` (stereo not given), for which the “activity change, negative = inhibition” value was -5.36% (inactive).
In the case of `CCOc1cccc(-c2cc(-c3n[nH]c(=S)n3CC)c3ccccc3n2)c1`, the Potency was 2.29 µM (active) and 4.07 µM (active).
For the compound `CCC(=O)C1CCCN(C(=O)CC(c2ccc3c(c2)OCO3)c2c(O)cc(OC)cc2OC)C1` (stereo not given), the “activity change, negative = inhibition” value is 0.385% (inactive).
As for `COc1cc(OC)c(C(CC(=O)N2CC(C)CC(C)C2)c2ccc3c(c2)OCO3)c(OC)c1` (stereo not given), the Potency was 22.9 µM (active).
For `CC1=C(\C=C/C(C)=C/C=C\C(C)=C\C(=O)O)C(C)(C)CCC1`, the Potency was 8.48 µM (active).
On the same count and under the same terms, to `CCOc1ncccc1C(=O)OCC(=O)Nc1ccc(-c2nc3ccc(C)cc3s2)cc1` belongs 2.57 µM (active).
On to `COc1cc(OC)c2c(c1)OC(=O)CC2c1ccc2c(c1)OCO2` (stereo not given), for which the “activity change, negative = inhibition” value was -14.3% (inactive).
On to `COc1cc(O)c(C(CC(=O)N2CCCC2)c2ccc3c(c2)OCO3)c(OC)c1` (stereo not given), for which the “activity change, negative = inhibition” value is -4.65% (inactive).
On to `COc1ccc(CNC(=O)[C@H](Cc2ccccc2)NC(=O)C2CCN(C(=O)[C@@H]3CCCN3C(=O)OC(C)(C)C)CC2)cc1`, for which the “activity change, negative = inhibition” value was -1.94% (inactive).
As to `CC(C)(C)c1ccc(-c2noc(CCC(=O)Nc3cccnc3)n2)cc1`, the Potency is 2.04 µM (active).
On to `CC1CCCN(C(=O)CC(c2ccc3c(c2)OCO3)c2ccc3ccccc3c2O)C1` (stereo not given), for which the “activity change, negative = inhibition” value was -13% (inactive).
On to `CCOC(=O)C1CCN(CC(=O)Nc2cc(C)nn2-c2nc3ccccc3s2)CC1`, for which the Potency is 22.9 µM (active).
`CCOc1ccc(O)c(C(CC(=O)N2CCCC(C)C2)c2ccc3c(c2)OCO3)c1` (stereo not given): the “activity change, negative = inhibition” value is -27.7% (inactive).
In the case of `COc1cc(O)c(C(CC(=O)N2CCC(c3ccccc3)CC2)c2ccc3c(c2)OCO3)c(OC)c1` (stereo not given), the Potency result is “inactive”.
